Cytotoxicity call data for 65 compounds are collected here from the antibiotic and cytotoxicity screens of Wong et al. (2023).

The campaign covered roughly 39,000 compounds. About 1,500 (3.8%) were called active. The sample holds actives, similar compounds and a random draw of the others, so the mix is not that of the screen.

The subject of this assay is HSkMC (human skeletal muscle cells). Briefly: cytotoxicity call (relative viability < 0.9). As to conditions: 10 µM.
Regarding `COc1ccc(CNC(=O)C[C@H]2C[C@H]3c4cc(NC(=O)NC5CCCC5)ccc4O[C@H]3[C@@H](CO)O2)cc1`, the cytotoxicity call is “inactive”.

With `O=C(N[C@@H](c1ccccc1)c1ccc2ccccc2n1)C1CCN(Cc2cccc(C(F)(F)F)c2)CC1`, the cytotoxicity call was “inactive”.

With `CCCC#Cc1cnc2c(c1)C(=O)N([C@H](C)CO)C[C@H](C)[C@H](CN(C)C(=O)c1ccc3c(c1)OCO3)O2`, the cytotoxicity call is “inactive”.

With `C[C@@H]1CN([C@H](C)CO)C(=O)c2ccccc2-c2ccccc2CO[C@@H]1CN(C)Cc1ccccc1C(F)(F)F`, the cytotoxicity call is “inactive”.

As for `COc1cccc(OC)c1C(=O)O[C@H]1[C@@H]2OC(=O)[C@H](Cc3cccc(Br)c3)C/C=C/C[C@@H](Cc3cccc(Br)c3)C(=O)O[C@H]2[C@@H](OC)O[C@@H]1CO`, the cytotoxicity call was “inactive”.

`C[C@@H]1CCCCO[C@@H](CN(C)Cc2ccc3c(c2)OCO3)[C@H](C)CN([C@H](C)CO)C(=O)c2cc(NC(=O)Nc3cccc4ccccc34)ccc2O1`: the cytotoxicity call was “active”.

For the compound `C[C@@H]1CCCCO[C@@H](CN(C)Cc2ccc3c(c2)OCO3)[C@@H](C)CN([C@@H](C)CO)C(=O)c2cc(NC(=O)Nc3cccc4ccccc34)ccc2O1`, the cytotoxicity call was “inactive”.

Turning to `C[C@@H]1CN([C@H](C)CO)C(=O)c2cc(NC(=O)Nc3ccc(C(F)(F)F)cc3)ccc2O[C@@H]1CN(C)S(=O)(=O)c1ccc(Cl)cc1`, the cytotoxicity call was “active”.

On to `Cc1ccc(S(=O)(=O)Nc2ccc3c(c2)C(=O)N([C@@H](C)CO)C[C@H](C)[C@H](CN(C)Cc2ccc(C(F)(F)F)cc2)OCCCC[C@@H](C)O3)cc1`, for which the cytotoxicity call is “inactive”.

For the compound `COc1ccc2c3c([nH]c2c1)[C@@H](CO)N(C[C@]13CN(C1)S(=O)(=O)C)C(=O)C1CCOCC1`, the cytotoxicity call was “inactive”.

`O=C(Nc1cccc(C(F)(F)F)c1)c1ccc2ccccc2c1`: the cytotoxicity call was “inactive”.

With `C[C@H]1CN([C@@H](C)CO)C(=O)Cc2cc(NC(=O)Nc3ccc(C(F)(F)F)cc3)ccc2O[C@H]1CN(C)C(=O)Nc1ccccc1`, the cytotoxicity call was “active”.

On to `C[C@@H]1CN([C@H](C)CO)C(=O)c2c(c3ccccc3n2C)-c2ccccc2CO[C@H]1CN(C)C(=O)Nc1cccc(Cl)c1Cl`, for which the cytotoxicity call is “inactive”.

As to `COc1ccc(S(=O)(=O)Nc2ccc3c(c2)C(=O)N([C@H](C)CO)C[C@@H](C)[C@H](CN(C)Cc2ccc(Oc4ccccc4)cc2)O3)cc1`, the cytotoxicity call was “inactive”.

As to `O=C(C[C@@H]1CC[C@H](NS(=O)(=O)c2ccc(F)cc2)[C@H](CO)O1)NCc1ccc(Cl)c(Cl)c1`, the cytotoxicity call was “inactive”.

On to `C[C@H]1CN([C@@H](C)CO)C(=O)Cc2cc(NC(=O)Nc3cccc4ccccc34)ccc2O[C@@H]1CN(C)C(=O)Nc1ccc(C(F)(F)F)cc1`, for which the cytotoxicity call is “inactive”.

With `COc1ccc(C[C@H](N)C(=O)N[C@H]2[C@@H](O)[C@H](n3cnc4c(N(C)C)ncnc43)O[C@@H]2CO)cc1`, the cytotoxicity call is “active”.

Regarding `COCC(=O)Nc1ccc2c(c1)OC[C@@H](C)N(Cc1ccccc1OC)C[C@@H](C)[C@@H](OC)CN(C)C2=O`, the cytotoxicity call was “inactive”.

In the case of `CC(=O)N(C)C[C@H]1Oc2cc(C#CCN(C)C)ccc2S(=O)(=O)N([C@H](C)CO)C[C@H]1C`, the cytotoxicity call is “inactive”.

Regarding `C[C@H]1CN([C@@H](C)CO)C(=O)Cc2cc(NS(=O)(=O)c3ccc(Cl)cc3)ccc2O[C@H]1CN(C)S(=O)(=O)c1cn(C)cn1`, the cytotoxicity call is “inactive”.

As to `C[C@H](CO)N1C[C@H](C)[C@H](CN(C)C(=O)C2CCCCC2)Oc2cc(C#Cc3ccncc3)ccc2S1(=O)=O`, the cytotoxicity call was “inactive”.

Turning to `C[C@@H]1CN([C@@H](C)CO)C(=O)c2cc(NC(=O)CCC(F)(F)F)ccc2O[C@@H](C)CCCCO[C@H]1CN(C)C(=O)C1CCCCC1`, the cytotoxicity call was “inactive”.

Take `CCS(=O)(=O)Nc1ccc2c(c1)C(=O)N(C)[C@@H]1CC[C@H](CC(=O)NCCCN3CCOCC3)O[C@H]1CO2`: the cytotoxicity call is “inactive”.

Regarding `C[C@H](CO)N1C[C@H](C)[C@H](CN(C)Cc2ccc(C(F)(F)F)cc2)Oc2ccc(NS(C)(=O)=O)cc2CC1=O`, the cytotoxicity call is “inactive”.

Regarding `C[C@H](CO)N1C[C@H](C)[C@H](CN(C)C(=O)NC2CCCCC2)OCCCC[C@H](C)Oc2ccc(NC(=O)Nc3ccc(C(F)(F)F)cc3)cc2C1=O`, the cytotoxicity call was “inactive”.

For `C[C@H]1CCCCO[C@H](CN(C)C(=O)c2ccccc2)[C@@H](C)CN([C@@H](C)CO)C(=O)c2cc(NC(=O)Nc3ccc(C(F)(F)F)cc3)ccc2O1`, the cytotoxicity call is “inactive”.

Take `C[C@H](CO)N1C[C@H](C)[C@@H](CN(C)C(=O)Nc2ccc(F)cc2)Oc2ccc(NC(=O)Nc3ccc(C(F)(F)F)cc3)cc2C1=O`: the cytotoxicity call was “inactive”.

In the case of `CC(=O)[C@]1(O)Cc2c(O)c3c(c(O)c2[C@@H](O[C@@H]2C[C@@H](N)[C@H](O)[C@@H](C)O2)C1)C(=O)c1c(O)cccc1C3=O`, the cytotoxicity call is “active”.

Turning to `C[C@@H]1CN([C@@H](C)CO)C(=O)c2cccc(NC(=O)c3ccncc3)c2O[C@@H]1CN(C)S(=O)(=O)c1cccs1`, the cytotoxicity call was “inactive”.

Turning to `C[C@@H]1CCCCO[C@@H](CN(C)C(=O)c2ccccc2)[C@@H](C)CN([C@H](C)CO)C(=O)c2cc(NC(=O)NC3CCCCC3)ccc2O1`, the cytotoxicity call was “inactive”.

In the case of `O=C1C=CC(O)(/C=C/C(=O)O[C@@H]2[C@@H](O)[C@H](Oc3ccc(O)cc3)O[C@H](CO)[C@H]2O)C=C1`, the cytotoxicity call was “inactive”.

`C[C@@H]1CCCCO[C@@H](CN(C)Cc2ccc(C(F)(F)F)cc2)[C@H](C)CN([C@H](C)CO)C(=O)c2cc(NC(=O)c3ccncc3)ccc2O1`: the cytotoxicity call is “inactive”.

Take `CN1C(=O)c2cc(NC(=O)C3CCOCC3)ccc2OC[C@H]2O[C@H](CC(=O)NCc3ccc4c(c3)OCO4)CC[C@H]21`: the cytotoxicity call was “inactive”.

With `C[C@@H]1CN([C@H](C)CO)C(=O)Cc2cc(NS(=O)(=O)c3ccc(Cl)cc3)ccc2O[C@@H]1CN(C)C(=O)Nc1cccc2ccccc12`, the cytotoxicity call is “inactive”.

Take `O=C(O[C@H]1[C@H](O)[C@@H](CO)O[C@H](c2c(O)cc(O)c(C(=O)c3ccc(O)cc3)c2O)[C@H]1OC(=O)c1cc(O)c(O)c(O)c1)c1cc(O)c(O)c(O)c1`: the cytotoxicity call is “inactive”.

Regarding `COc1ccc(S(=O)(=O)N(C)C[C@H]2OCCCC[C@H](C)Oc3ccc(NC(=O)C4CCCCC4)cc3C(=O)N([C@H](C)CO)C[C@@H]2C)cc1`, the cytotoxicity call was “inactive”.

As for `Cc1ccc(S(=O)(=O)Nc2ccc3c(c2)C(=O)N([C@@H](C)CO)C[C@@H](C)[C@@H](CN(C)Cc2ccc(Cl)c(Cl)c2)OCCCC[C@@H](C)O3)cc1`, the cytotoxicity call is “active”.

Take `C[C@@H]1CCCCO[C@H](CN(C)Cc2ccc(Cl)c(Cl)c2)[C@H](C)CN([C@@H](C)CO)C(=O)c2cc(NS(=O)(=O)c3ccc(Cl)cc3)ccc2O1`: the cytotoxicity call is “inactive”.

As for `C[C@H]1CCCCO[C@H](CN(C)Cc2ccc(Cl)c(Cl)c2)[C@@H](C)CN([C@@H](C)CO)C(=O)c2cc(NC(=O)NC3CCCCC3)ccc2O1`, the cytotoxicity call was “active”.

For `C[C@H](CO)N1C[C@H](C)[C@@H](CN(C)Cc2ccc(C(F)(F)F)cc2)Oc2ccc(NC(=O)Nc3ccc(F)cc3)cc2C1=O`, the cytotoxicity call was “active”.

As for `CN(C)C(=O)c1cccc(-c2cccc(-c3nc(C(=O)NC4CCCCC4)cc4c3[C@H](CCO)N([S@@](=O)C(C)(C)C)C4)c2)c1`, the cytotoxicity call is “inactive”.

`CC(C)(C)[S@@](=O)N1Cc2cc(C(=O)NCCc3ccncc3)nc(-c3cccc(-c4ccc(C#N)cc4)c3)c2[C@H]1CCO`: the cytotoxicity call is “inactive”.

As for `COc1ccc(S(=O)(=O)N(C)C[C@H]2Oc3ccc(NC(=O)Cc4ccccc4)cc3C(=O)N([C@@H](C)CO)C[C@@H]2C)cc1`, the cytotoxicity call is “inactive”.

With `COc1ccc(NC(=O)N(C)C[C@H]2Oc3c(NC(=O)C4CCOCC4)cccc3C(=O)N([C@H](C)CO)C[C@H]2C)cc1`, the cytotoxicity call was “inactive”.

As for `C[C@H](CO)N1C[C@H](C)[C@@H](CN(C)C(=O)Nc2ccc3c(c2)OCO3)Oc2ccc(NC(=O)CCN3CCOCC3)cc2C1=O`, the cytotoxicity call is “inactive”.

For `C[C@H](CO)N1C[C@H](C)[C@H](CN(C)Cc2cccc(C(F)(F)F)c2)Oc2ncc(-c3cccc(C(F)(F)F)c3)cc2C1=O`, the cytotoxicity call was “active”.

For the compound `C[C@@H]1CN([C@H](C)CO)C(=O)c2cc(NC(=O)NC3CCCCC3)ccc2O[C@@H](C)CCCCO[C@@H]1CN(C)CC1CCCCC1`, the cytotoxicity call was “inactive”.

As to `C[C@H](CO)N1C[C@H](C)[C@H](CN(C)C(=O)Nc2ccc(C(F)(F)F)cc2)OCCCC[C@H](C)Oc2ccc(NS(=O)(=O)c3cn(C)cn3)cc2C1=O`, the cytotoxicity call is “inactive”.

`COc1ccc(S(=O)(=O)Nc2ccc3c(c2)CC(=O)N([C@H](C)CO)C[C@@H](C)[C@H](CN(C)C(=O)Nc2c(C)noc2C)O3)cc1`: the cytotoxicity call is “inactive”.

On to `Brc1ccc2nc(N3CCCN(Cc4ccccc4)CC3)nc(NC3CCN(Cc4ccccc4)CC3)c2c1`, for which the cytotoxicity call was “active”.

With `CC(C)NC(=O)N(C)C[C@@H]1Oc2ccc(NS(=O)(=O)c3cccs3)cc2CC(=O)N([C@@H](C)CO)C[C@H]1C`, the cytotoxicity call was “inactive”.

Turning to `C[C@H]1CN([C@@H](C)CO)C(=O)c2cccc(NC(=O)Nc3ccc(C(F)(F)F)cc3)c2O[C@H]1CN(C)Cc1ccc(C(F)(F)F)cc1`, the cytotoxicity call is “inactive”.

In the case of `C[C@@H]1CN([C@@H](C)CO)C(=O)c2cc(NC(=O)C3CC3)ccc2O[C@H]1CN(C)C(=O)Nc1ccc2c(c1)OCO2`, the cytotoxicity call was “inactive”.

Turning to `COc1cc(C(=O)NCCCN2CCCN(CCCNC(=O)c3cc(OC)c(OC)c(OC)c3)CC2)cc(OC)c1OC`, the cytotoxicity call is “inactive”.

Regarding `CN(C)C(=O)C1CCN(S(C)(=O)=O)CC1`, the cytotoxicity call is “inactive”.

In the case of `Cc1ccc(S(=O)(=O)Nc2ccc3c(c2)C(=O)N([C@@H](C)CO)C[C@H](C)[C@H](CN(C)C(=O)Nc2ccccc2)OCCCC[C@@H](C)O3)cc1`, the cytotoxicity call was “inactive”.

With `COc1ccc(C(=O)CO)cc1`, the cytotoxicity call was “inactive”.

With `O=C(C[C@@H]1C[C@H]2c3cc(NC(=O)Nc4ccc(C(F)(F)F)cc4)ccc3O[C@H]2[C@H](CO)O1)NCCc1ccccc1`, the cytotoxicity call was “active”.

For the compound `C[C@@H]1CN([C@H](C)CO)C(=O)c2cccc(NC(=O)NC3CCCCC3)c2O[C@H]1CN(C)C(=O)Nc1ccc(C(F)(F)F)cc1`, the cytotoxicity call was “inactive”.

In the case of `C[C@@H]1CN([C@H](C)CO)C(=O)Cc2cc(NS(=O)(=O)c3ccc(F)cc3)ccc2O[C@@H]1CN(C)Cc1ccncc1`, the cytotoxicity call is “inactive”.

Consider `C[C@@H]1CCCCO[C@@H](CN(C)C(=O)CCC(F)(F)F)[C@@H](C)CN([C@@H](C)CO)C(=O)c2cc(NC(=O)CCC(F)(F)F)ccc2O1`, for which the cytotoxicity call is “inactive”.

As to `C[C@@H]1CN([C@@H](C)CO)C(=O)Cc2cc(NC(=O)CCCCCC(=O)Nc3ccccc3N)ccc2O[C@H]1CN(C)Cc1ccc(-c2ccccc2)cc1`, the cytotoxicity call is “inactive”.

With `C[C@H](CO)N1C[C@H](C)[C@H](CN(C)C(=O)c2ccncc2)OCCCC[C@H](C)Oc2ccc(NS(=O)(=O)c3cn(C)cn3)cc2C1=O`, the cytotoxicity call is “inactive”.

For `C[C@@H]1CN([C@@H](C)CO)C(=O)c2cccc(NC(=O)Nc3ccc(C(F)(F)F)cc3)c2O[C@@H]1CN(C)Cc1ccccc1`, the cytotoxicity call is “inactive”.

Regarding `COCC(=O)N1C[C@@H](C)[C@@H](OC)CN(C)C(=O)c2cc(NC(=O)c3ccc(F)cc3)ccc2OC[C@H]1C`, the cytotoxicity call is “inactive”.
